# SMARCA2 activ = increases SMARCA2 function in MMTV reporter cells; AID 652017; MG213 cells, MMTV-luciferase reporter, dexamethasone, overnight; activation, % at 9.1 µM; hit rate 1% among 370,000; in the data active = activation above about 7.8%
# hgDAF12 agonist = hgDAF-12 agonism, primary luciferase screen; HEK293 GAL4-hgDAF12 UAS-luciferase reporter, agonist luminescence; normalized to butyrate control; activation, % at 6.8 µM; hit rate 1.8% among 370,000; AID 687014;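 active = activation above a cutoff set at the mean of all screened compounds plus 3 SD, cut at about 10% in these data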
# DAX1 inh-1 = DAX1 (NR0B1) inhibition, primary screen; hit rate 1.1% among 370,000; HEK293T StAR-luciferase reporter, SF-1/DAX-1 repression relief; inhibition, % at 6.8 µM;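 active = inhibition above the mean over all tested compounds plus 3 SD, cut at about 3.6% in these data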;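 note: higher inhibition means more luminescence from relief of DAX-1 repression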
# ssDAF-12 act = activates DAF-12 receptor from parasite S. stercoralis. HEK293 ssDAF-12/GRIP1 lit1-tk-luc reporter, luminescence; % of 3 µM dafachronic acid response. hit rate 1% among 370,000. AID 652126. activation, % at 6.8 µM;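 active = activation above the mean over all tested compounds plus 3 SD, cut at about 0.9% in these data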
# hcDAF-12 act = activates DAF-12 receptor from parasite H. contortus. HEK293 hcDAF-12 lit1-tk-luc reporter, luminescence; 0% DMSO, 100% Δ7-dafachronic acid. AID 652067. activation, % at 6.8 µM. hit rate 1.4% among 370,000;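 active = activation above the mean of all tested compounds plus 3 SD, cut at about 5.5% in these data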
# DAX1 inh-2 = NR0B1 (DAX1) inhibition | P51843 | HEK293 Gal4-DAX1 luciferase reporter, luminescence | inhibition, % at 6.75 µM | hit rate 0.99% among 340,000;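 active = inhibition above the mean over all tested compounds plus 3 SD, cut at about 4.2% in these data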;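 note: inhibition shows as a rise in luminescence from relieved DAX1 repression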
# LXR ag = LXR-beta agonism as hcDAF-12 counter-screen. HEK293 Gal4-LXR tk-luc reporter, luminescence, 24 h; normalized: DMSO 0%, positive control 100%. activation, % at 6.8 µM. 3,400 tested, under 10 active. shares compounds with hcDAF-12 act;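 active = mean percent activation of the reporter above a cutoff set as the average over tested compounds plus their standard deviation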
# Target sequence (P55055 whole entry, looked up, the tested form may be a part): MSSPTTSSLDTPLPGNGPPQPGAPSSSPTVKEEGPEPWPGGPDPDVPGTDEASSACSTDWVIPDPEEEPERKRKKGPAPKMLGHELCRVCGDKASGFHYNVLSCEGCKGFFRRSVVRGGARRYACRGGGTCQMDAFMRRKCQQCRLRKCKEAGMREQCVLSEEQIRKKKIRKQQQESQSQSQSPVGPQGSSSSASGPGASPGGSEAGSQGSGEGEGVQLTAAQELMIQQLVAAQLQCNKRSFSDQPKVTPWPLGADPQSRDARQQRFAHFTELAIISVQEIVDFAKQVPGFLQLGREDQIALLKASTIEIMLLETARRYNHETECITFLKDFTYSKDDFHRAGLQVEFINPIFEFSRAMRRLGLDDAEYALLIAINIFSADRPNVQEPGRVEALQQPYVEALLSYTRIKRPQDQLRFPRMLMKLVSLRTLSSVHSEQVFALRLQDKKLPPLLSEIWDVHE
# hcDAF12 conf = hcDAF-12 agonism, confirmation assay | hit rate 61% among 3,400 | AID 743032 | activation, % at 6.8 µM | HEK293 hcDAF-12 lit1-tk-luc reporter, luminescence; % of Δ7-dafachronic acid response | shares compounds with hcDAF-12 act;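 active = mean activation across triplicate tests above the threshold derived from the earlier primary screen, cut at about 5.5% in these data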
# hgDAF12 conf = hgDAF-12 agonism, confirmation assay; HEK293 GAL4-hgDAF12 luciferase reporter, agonist mode; percent of butyrate response; shares compounds with hgDAF12 agonist; hit rate 80% among 3,300; activation, % at 6.8 µM;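 active = mean activation over triplicate wells above the hit cutoff derived from the earlier primary screen, cut at about 11% in these data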
# LXR ag 2 = activates human LXR-beta, counter-screen for DAF-12 agonists; HEK293 Gal4-LXR luciferase reporter, 24 h; 3,300 tested, under 10 active; shares compounds with hgDAF12 agonist; activation, % at 6.8 µM;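 active = mean activation of the triplicate above a set limit carried over from the primary screen, none filed active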
# Numbers stand for hits; – = inactive; · = no result given. A selection: hits, their analogues and other compounds. The true share with any hit is near 4.8%.
SMILES,SMARCA2 activ,hgDAF12 agonist,DAX1 inh-1,ssDAF-12 act,hcDAF-12 act,DAX1 inh-2,LXR ag,hcDAF12 conf,hgDAF12 conf,LXR ag 2
Cc1ccc(-c2nc(N/N=C/c3cccnc3)c3ccccc3n2)cc1,–,13.8,–,2.9,13.2,–,–,12.3,20.6,–
Cc1ccccc1S(=O)(=O)N(C)C[C@@H]1OCc2cn(nn2)CCCC(=O)N([C@@H](C)CO)C[C@H]1C,–,–,–,–,–,·,·,·,·,·
O=[N+]([O-])c1cccc(OCCCN2CCC(C(O)(c3ccccc3)c3ccccc3)CC2)c1,–,–,–,–,–,·,·,·,·,·
N/C(=N\OC(=O)c1cc(Cl)ccc1Cl)c1ccccn1,–,18.1,–,2.2,17.2,–,–,15.9,21.1,–
CN(C)c1ccc(/C=C/c2nc3ccccc3c(=O)[nH]2)cc1,–,19,–,–,6.6,–,–,8.1,–,–
Cc1nc(NC(=S)NC(=O)c2ccccc2)sc1C,–,13.9,–,–,8.0,5.3,–,15.4,13.6,–
CC(C)(C)S(=O)(=O)c1cnc2c(-c3ccc(Cl)cc3)cnn2c1N,–,–,–,–,–,–,·,·,·,·
CCCCCN1CCCCC(NC(=O)c2ccc3ccccc3c2)C1=O (stereo unspecified),–,–,–,–,–,·,·,·,·,·
N#CCC[C@H]1CC[C@]2(CCCN(C(=O)c3ccno3)C2)O1,–,–,–,–,–,·,·,·,·,·
O=C(N/N=C/c1ccc(Cl)cc1)c1n[nH]c2c1CCCC2,–,–,–,–,–,–,·,·,·,·
COc1cc(-c2nc3ccccc3s2)ccc1O,–,14,–,–,8.6,–,–,7.3,14,–
C[C@H]1[C@H](c2ccccc2)Oc2cccc(NCCc3ccccc3)c2S(=O)(=O)N1Cc1ccc(F)cc1,–,–,–,–,–,·,·,·,·,·
CSc1ccc(C=Nn2c(-c3cc(C)[nH]n3)n[nH]c2=S)cc1,–,–,–,–,–,·,·,·,·,·
COc1cccc(NC(=O)c2ccc3c(c2)OCCO3)c1,–,13.5,–,–,10.6,–,–,6.9,15.9,–
CNC(=S)Nc1cccc2[nH]ncc12,–,–,–,–,–,–,·,·,·,·
COc1cccc(N=c2oc3ccccc3cc2-c2nc3ccccc3[nH]2)c1,–,15.6,–,2.6,15.2,–,–,6.7,19.3,–
C[C@H](O)[C@@H]1CN2CCc3ccc(N4CCOCC4)cc3[C@@H]2C[C@@H]1N(C)C(=O)c1ccccc1F,–,–,–,–,–,·,·,·,·,·
CC(=O)Nc1sc2c(c1C#N)CCCCC2,–,–,–,–,–,–,·,·,·,·
Cc1ccc(Nc2nc(N)c3ccccc3n2)cc1C,–,15.6,–,0.9,6.6,–,–,8.0,20.9,–
Nc1[nH]c(C(=O)c2ccccc2)c(-c2ccccn2)c1C(=O)c1c[nH]c2ccc(Br)cc12,·,–,·,–,–,·,·,·,·,·
Cc1noc(C)c1COc1cccc(C(=O)Nc2ccc(Br)cc2F)c1,–,–,–,–,–,–,·,·,·,·
Cc1ccc(Cc2cnc(NC(=O)c3cccs3)s2)cc1,–,15,3.8,1.5,10,–,–,7.3,18,–
COc1ccc(-c2cc3cccc(OC)c3oc2=O)cc1,–,16,–,–,7.3,–,–,7.8,24,–
Oc1ccc(-c2csc(Nc3ncccn3)n2)cc1,–,18,–,–,7.0,–,–,8.4,–,–
O=C(CSc1cn(Cc2ccccc2)c2ccccc12)Nc1nccs1,–,23.7,8.9,1.1,9.7,–,–,8.9,17.7,–
SMILES,SMARCA2 activ,hgDAF12 agonist,DAX1 inh-1,ssDAF-12 act,hcDAF-12 act,DAX1 inh-2,LXR ag,hcDAF12 conf,hgDAF12 conf,LXR ag 2
Cc1ccccc1CN1CCCCC(NC(=O)c2ccc(F)c(F)c2)C1=O (stereo unspecified),–,–,–,–,–,·,·,·,·,·
CCCCCCCCN1C(=O)[C@@H](CC(=O)NCCC(C)C)C[C@@]2(C(=O)OC)C1=C[C@H](C(C)C)O[C@@H]2C1CC1,–,–,–,–,–,·,·,·,·,·
Cc1ccc(Cn2ncc3c(NCCN(C)C)ncnc32)cc1,–,–,–,–,–,–,·,·,·,·
COc1cccc(N/C=C/C(=O)c2ccc(C)cc2)c1,–,14.5,–,1.4,8.1,–,–,11.3,23.8,–
COC(=O)[C@]12C[C@H](CC(=O)NCc3ccc(OC)c(OC)c3)C(=O)N(Cc3ccccc3)C1=C[C@H](COCc1ccccc1)O[C@@H]2C,–,–,–,–,–,·,·,·,·,·
O=C(/C=C/c1c[nH]c2ccccc12)c1cccc2ccccc12,–,–,–,–,11,–,–,–,·,·
O=C(Nc1ccc2c(c1)OCCO2)c1ccccc1,·,·,·,·,·,–,·,·,·,·
COc1ccc(OCC(=O)N/N=C2\CCc3ccccc32)cc1,–,–,–,–,–,–,·,·,·,·
Cc1cc(N/C=C/C(=O)c2ccccc2)ccc1Br,–,14.1,–,2.8,9.8,–,–,18.5,23.6,–
Nc1nc(=O)n(C2OC(CO)C(O)C2O)cc1F (stereo unspecified),–,–,–,–,–,·,·,·,·,·
CC(=O)c1cccc(N=C2C(=O)Nc3ccccc32)c1,–,–,–,–,6.6,–,–,–,·,·
CC(C)OC(=O)c1ccc2nc3ccccc3nc2c1,–,17,–,1.2,7.8,–,–,8.1,17,–
COc1ccc(-c2csc(Nc3cccc(C)n3)n2)cc1,–,14,–,1.0,6.8,8.7,–,–,19,–
O=C(c1ccccc1)N1CCc2ccccc21,–,–,–,–,–,–,·,·,·,·
COc1ccc(-c2csc(Nc3cccc(C)n3)n2)cc1C,–,14,–,–,6.7,–,–,6.0,17,–
Nc1ccccc1SCc1cn2ccccc2n1,–,14,4.2,1.4,7.4,–,–,–,14,–
CCOc1cc(C2NN=C(c3ccccc3)S2)ccc1OCc1ccccc1Cl (stereo unspecified),–,16,–,1.4,8.7,5.9,–,9.2,16,–
Clc1ccc2oc(-c3ccccc3)nc2c1,–,–,–,–,–,–,·,·,·,·
O=[N+]([O-])c1cccc(/C=C/c2ccncc2)c1,–,–,–,–,–,–,·,·,·,·
